# Most compounds without a hit are left out; they make up all but 4% or so of the library.
# FBA Mtb inh: inhibitors of M. tuberculosis fructose-bisphosphate aldolase. P9WQA3. purified M. tuberculosis FBA, fluorescence read-out. inhibition, % at 1 µM. hit rate 2.3% among 360,000. AID 588726; in the data active = inhibition above about 27%;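 also: 0% = vehicle and 100% = reference inhibitor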
# RecA intein inh: blocks M. tuberculosis RecA intein splicing; P9WHJ3; cell-free RecA intein splicing, fluorescence; inhibition, % (test concentration not listed); hit rate 0.75% among 290,000; in the data active = inhibition above about 30%; inconclusive = no clear call, values can overlap the other calls;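 also: 0% = vehicle wells and 100% = reference inhibitor control wells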
# Mtb UGM inh: inhibitors of M. tuberculosis UDP-galactopyranose mutase. P9WIQ1. purified UGM, fluorescence polarization probe displacement. inhibition, % at 10 µM. hit rate 0.06% among 320,000. AID 504406; in the data active = inhibition above about 10%, passing the limit was not always enough; inconclusive = no clear call, values can overlap the other calls
# Target sequence (P9WIQ1 whole entry, looked up): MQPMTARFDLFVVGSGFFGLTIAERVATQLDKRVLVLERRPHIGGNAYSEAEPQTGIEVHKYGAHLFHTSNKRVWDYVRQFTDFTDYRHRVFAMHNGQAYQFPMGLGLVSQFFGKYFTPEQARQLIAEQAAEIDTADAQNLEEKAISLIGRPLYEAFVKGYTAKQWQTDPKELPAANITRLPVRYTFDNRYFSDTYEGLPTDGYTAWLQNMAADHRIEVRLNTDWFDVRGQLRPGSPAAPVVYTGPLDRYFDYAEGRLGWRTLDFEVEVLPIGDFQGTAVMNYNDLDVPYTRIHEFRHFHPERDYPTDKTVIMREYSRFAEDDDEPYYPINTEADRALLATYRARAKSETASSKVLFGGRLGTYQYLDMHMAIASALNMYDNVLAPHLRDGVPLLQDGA
# Mtb bLac sens: beta-lactam sensitization of Mtb H37Rv; M. tuberculosis H37Rv growth with meropenem, percent inhibition; inhibition, % at 25 µM; hit rate 0.27% among 330,000; AID 434955; call rule not given here;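 also: growth measured after seven days incubation then overnight dye step; 0% = bacteria only wells and 100% = bacteria with antibiotic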
# Rv3671c protease: inhibitors of M. tuberculosis serine protease Rv3671c. inhibition, % at 5.96 µM. AID 2606. hit rate 0.048% among 320,000; in the data active = inhibition above about 38%;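 also: extracellular domain of Rv3671c used as enzyme; 0% = enzyme with DMSO and 100% = no enzyme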
# GDH-TPI inh: GDH-TPI coupled enzyme inhibition counter-screen. GDH-TPI coupled enzyme counterscreen, NADH absorbance. inhibition, % at 4.8 µM. hit rate 1.2% among 360,000. AID 588335; in the data active = inhibition above about 30%;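 also: 0% = DMSO wells and 100% = wells lacking the enzyme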
# An asterisk follows results filed as active; i = inactive; ? = inconclusive; . = no result shown; + = active, no number.
SMILES,FBA Mtb inh,RecA intein inh,Mtb UGM inh,Mtb bLac sens,Rv3671c protease,GDH-TPI inh
c1csc(CNc2ncnc3nc[nH]c23)c1,0.0,0.5,-1.1,-5.3,3.6,-9.1
CCOC(=O)N1CCN(c2c(N3CCc4ccccc43)c(=O)c2=O)CC1,0.2,1.4,1.7,1.9,-6.8,51.4*
CCOC(=O)N1CCN(Cc2nnc(-c3cccc(Br)c3)o2)CC1,0.5,0.4,0.5,-3.2,-3.2,-2.6
COC(=O)c1ccc(CNC(=O)COC(=O)/C=C/c2ccc(O)c(OC)c2)cc1,3.6,.,-2.0,13.3,2.7,19.0
O=c1ccn([C@@H]2O[C@H](CNCc3cccn3-c3nccs3)[C@@H](O)[C@H]2O)c(=O)[nH]1,-1.8,.,.,.,.,.
O=S(=O)(Nc1nc2c(s1)CCCC2)c1ccc(F)cc1,1.1,1.1,1.9,-1.4,-3.7,-7.1
COc1cc(C(=O)N2CCCCC2c2cc(C(=O)Nc3ccccc3Cl)no2)cc(OC)c1C (stereo unspecified),4.7,.,.,.,.,4.8
CCOC(=O)C1=CN(CC)S(=O)(=O)NC1c1cccc(OC)c1 (stereo unspecified),-0.6,.,.,.,.,-4.5
O=C(Oc1ccc(C(=S)N2CCOCC2)cc1)c1ccc([N+](=O)[O-])cc1[N+](=O)[O-],0.0,45.8*,-1.4,12.8,-6.8,8.9
N#Cc1c(C(F)(F)F)cc(C2CC2)[nH]c1=O,+,-0.6,3.1,2.9,-5.7,24.2
CSc1nc(N)nc2c1ncn2CC(=O)NCC1CCCO1 (stereo unspecified),2.0,.,2.3,-7.1,-3.8,2.7
CN(Cc1ccc(Cl)c(Cl)c1)C(=O)C1=CC=CN2CCS(=O)(=O)N=C12,8.8,.,0.7,4.7,0.0,5.7
Fc1cccc(/C=N/Nc2ccccn2)c1,-2.6,1.1,0.1,-4.0,14.4,48.8*
O=C(CCl)Nc1c2c(nn1-c1ccccc1)CSC2,-1.1,34.9*,0.3,99.1,-0.5,-6.6
O=C(N/N=C\c1ccc(Sc2ccccn2)o1)c1cccc(F)c1,-0.8,1.2,1.7,.,-0.3,31.4*
COCCCNC(=O)c1cc(S(=O)(=O)N2CCC3(CC2)OCCO3)ccc1F,0.1,.,.,.,.,5.3
N#Cc1ccc(OCC(=O)NCC2COc3ccccc3O2)cc1 (stereo unspecified),-1.1,.,0.1,-4.2,0.5,1.1
Cn1c(=O)c2[nH]c(N=NN3CCCCC3)nc2n(C)c1=O,-6.8,.,.,.,.,54.4*
CC(=O)c1sc(=S)n(-c2ccccc2)c1C,2.0,-10.5,0.6,0.2,-1.9,68.3*
COc1cc2c[n+](C)c3c4ccccc4ccc3c2cc1OC,120.1*,.,.,.,.,19.7
O=C(Nc1ccc(-c2nc3ncccc3o2)cc1)c1ccc(Br)o1,14.3,-4.9,10.0,-5.2,-48.5,57.0*
O=c1cc(O)c2ccc(O)cc2o1,17.9,-5.5,-0.5,-1.7,-8.6,9.8
CCN(C(C)=O)c1cnc(C=NNC(N)=S)c2ccccc12,1.8,.,.,.,.,34.4*
CCc1cc(=O)oc2c3c(cc(OCC(=O)NCCCCCC(=O)O)c12)OC(C)(C)CC3,+,-1.6,-1.6,-5.6,5.9,25.0
CCN(CC)S(=O)(=O)c1ccc(N/N=C(\C)c2ccncc2)nc1,-3.5,-1.1,-0.3,3.9,-10.2,37.9*
SMILES,FBA Mtb inh,RecA intein inh,Mtb UGM inh,Mtb bLac sens,Rv3671c protease,GDH-TPI inh
Cc1ccc(N2CCN(S(=O)(=O)c3c(C)nc4scc(C)n4c3=O)CC2)c(C)c1,-4.9,6.4,1.9,0.0,0.4,30.8*
O=C(N/N=C/c1ccc2c(c1)OCO2)c1cc(-c2ccccc2)nc2ccccc12,1.3,6.3,-0.9,4.7,-52.7,15.6
COCCCNC(=S)NCCNc1nc2cc(C)cc(C)c2cc1C#N,21.5,-16.6,-0.8,0.6,5.9,1.6
CC(=O)NCCn1c(SCC(=O)OCc2ccccc2)nc2ccccc2c1=O,1.3,2.0,-0.1,7.0,-1.9,-5.2
CCn1cc(C(=O)Nc2ncccc2O)c(=O)c2cc(F)c(N3CCN(C(=O)c4ccco4)CC3)cc21,14.6,-8.4,-0.8,2.9,5.4,15.5
NS(=O)(=O)c1ccc(N=Nc2c(O)[nH]c(=S)[nH]c2=O)cc1,-33.1,33.9*,-0.8,-6.8,-1.1,21.5
COc1ccc(-n2c(O)c(/C=C3\C=Nc4ccc(Br)cc43)c(=O)[nH]c2=O)cc1,3.4,4.4,40.6*,9.0,-14.2,-5.6
CCc1noc(C)c1C(=O)N1CCC(CCC(=O)Nc2cccc(OC)c2)CC1,0.2,3.2,-2.3,6.6,2.3,4.1
O=C(NC(=S)NNC(=O)c1cc2ccccc2cc1O)c1ccco1,-6.4,11.3,2.0,40.1,22.5,20.1
Cc1cccc(OCC(=O)Oc2ccc(Cl)cc2)c1,1.7,34.4*,3.1,-5.8,7.1,3.4
N#Cc1c(C(F)(F)F)cc(-c2ccccc2)[nH]c1=O,+,-13.1,0.9,-11.7,-0.5,0.3
CCc1cc(=O)oc2c(C)c(OCC(=O)NCCCN3CCOCC3)ccc12,19.3,0.3,-0.6,-0.2,-10.7,11.8
O=S(=O)(NC1C2CC3CC(C2)CC1C3)c1ccccc1 (stereo unspecified),-2.1,.,1.3,3.4,2.9,-12.7
CC[C@@H](NC(=O)[C@H](Cc1ccccc1)NC(=O)CC[C@H]1O[C@@H](n2ccc(=O)[nH]c2=O)[C@H](O)[C@@H]1O)c1ccccc1,1.5,.,.,.,.,.
O=C(N/N=C/C=C/c1ccccc1)c1ccc(Br)cc1,0.1,-1.7,2.1,98.7,-0.5,27.4
COC(=O)C1=C(N)Oc2cc(C)n(CC3CCCO3)c(=O)c2C1c1ccccc1 (stereo unspecified),1.7,-0.4,-4.0,-7.8,7.6,-2.3
CN1CCCC1CCNc1ccc2c(=O)c3ccccc3oc2c1 (stereo unspecified),+,i,2.0,-1.3,-8.9,30.7*
Cc1nc2c(c(=O)n1CCC1=CCCCC1)c1nc3ccccc3nc1n2/N=C/c1ccco1,9.3,-1.6,-2.6,91.7,-6.2,16.4
C/C(=N\NC(=O)c1ccc(NS(=O)(=O)c2cccs2)cc1)c1ccccc1,2.3,-2.1,2.7,2.8,-12.8,15.5
CC(C)c1ccc(/C=N/NC(=O)c2nnn(-c3nonc3N)c2CSC2=NCCS2)cc1,-3.2,33.8*,1.4,3.0,-8.8,0.7
Cn1cc(C(=O)N/N=C/C(Br)=C\c2ccccc2)ccc1=O,-2.8,3.2,-2.4,.,2.1,32.2*
Cc1ccc(NC(=O)c2cnn(-c3ccccc3)c2NC(=O)c2ccco2)cc1,181.0*,-1.0,-2.4,5.0,-0.8,11.3
CCN(/N=C/c1cccs1)c1cc(=O)n(C)c(=O)[nH]1,4.9,15.6,0.4,-6.7,2.7,42.5*
CSc1ccc(/C=N/NC(=O)c2cccc(O)c2)cc1,2.0,0.2,-0.8,68.4,-9.0,49.2*
CC1(C)CC(=O)C2=C(C1)N(CCN1CCOCC1)C1=C(C(=O)CC(C)(C)C1)C2c1ccc(Cl)c([N+](=O)[O-])c1,2.6,-0.7,0.1,-9.8,-5.7,2.5
Cc1ccc(NC(=O)CSCC(=O)OCc2cc(=O)oc3cc(O)ccc23)c(C)c1,118.5*,-27.5,-0.7,-6.8,-7.4,11.8
